An excerpt weighted towards active compounds, which were near 6.8% of everything screened.
Tcruzi prolif = T. cruzi proliferation inhibition; AID 624255; inhibition, % at 8.34 µM; 77,000 compounds, 5.9% hits; T. cruzi beta-gal in NIH3T3, GalScreen luminescence, 90 h;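 active means mean inhibition above about 93%, with at least 55% of replicates each passing it, limit read from the data, passing the limit was not always enough; inconclusive means only one of those two conditions holds; inactive means neither condition holds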
C diff HTS = C. difficile growth inhibition; Clostridium difficile clinical isolate growth, OD600, 24 h; active compounds read low; growth activity, negative = inhibition, % at 16 µg/mL (by protocol); 86,000 compounds, 0.25% hits; AID 1259249;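 active means mean growth activity at or below -80% and every replicate also at or below -80%; inconclusive means mean at or below -80% but some replicate above -80%; inactive means mean growth activity above -80%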;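 further: 0% = DMSO wells and -100% = levofloxacin 16 µg/mL wells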
Pf Dd2 inh = P. falciparum Dd2 growth inhibition. SYBR Green, 72 h; active compounds read low. activity change, % at 10 µM. 94,000 compounds, 2.3% hits. AID 1159554; in the data active means activity change below about -80%; inconclusive means no clear call, values can overlap the other calls
The depositor's hits bear a star; ? = inconclusive; · = not tested or not shown; ! = not active in a repeat.

SMILES | Tcruzi prolif | C diff HTS | Pf Dd2 inh
C[C@@H]1CCCCO[C@H](CN(C)C(=O)Nc2ccc(C(F)(F)F)cc2)[C@H](C)CN([C@@H](C)CO)C(=O)c2cc(NC(=O)Nc3ccccc3)ccc2O1 | · | 0 | -82*
O=C(NC[C@@H]1N[C@@H](CO)[C@H]1c1ccc(C2=CCCCC2)cc1)c1cccc(F)c1 | 43 | -81* | -4
C[C@@H]1CN([C@@H](C)CO)S(=O)(=O)c2ccc(-c3ccncc3)cc2O[C@H]1CN(C)Cc1ccc(Oc2ccccc2)cc1 | 54 | 14 | -86*
CN(C)C(=O)[C@@H]1[C@@H](CO)[C@@H]2Cn3c(ccc(C4=CCCC4)c3=O)[C@@H]2N1Cc1ccccn1 | 33 | 5 | -2
CCCC(=O)N1CC2(CN(C(C)=O)C2)c2c(n(C)c3cc(OC)ccc23)[C@@H]1CO | · | · | -12
C[C@H]1CN([C@@H](C)CO)C(=O)c2cccc(NC(=O)c3nc4ccccc4s3)c2O[C@H]1CN(C)Cc1ccccc1 | 77 | 2 | -22
O=C(Nc1cccc(F)c1)N1CCCCN2[C@H](CO)[C@@H](c3ccc(C#Cc4ccccc4)cc3)[C@@H]2C1 | 88 | -3 | -18
COc1ccc(-c2ccc(C3[C@@H]4CN(Cc5cccc(OC)c5)C[C@H]3N4)cc2)cc1 (stereo partly drawn) | · | -81*! | -68
C[C@@H]1CN([C@H](C)CO)C(=O)c2cc(NS(=O)(=O)c3ccc(Cl)cc3)ccc2O[C@@H]1CN(C)Cc1ccncc1 | 62 | -5 | 5
COc1ccc(NC(=O)N2CC[C@H]3[C@@H]2c2cc(Br)ccc2N(C)[C@H]3CO)cc1 | 10 | -98* | -7
C[C@H](CO)N1C[C@H](C)[C@H](CN(C)S(=O)(=O)c2ccc(F)cc2)Oc2ccc(NC(=O)Cc3cn(C)c4ccccc34)cc2C1=O | 76 | 7 | -58
CCCNC(=O)N[C@@H]1C=C[C@@H](CC(=O)NCCc2ccccc2)O[C@H]1CO | -2 | · | 39
COc1ccc(NC(=O)N(C)C[C@H]2OCCCC[C@@H](C)Oc3ccc(NC(=O)Cc4ccccc4)cc3C(=O)N([C@H](C)CO)C[C@@H]2C)cc1 | -11 | 0 | -21
CCCN(C)C[C@H]1OCCCC[C@@H](C)Oc2ccc(NS(=O)(=O)c3cccs3)cc2C(=O)N([C@H](C)CO)C[C@@H]1C | · | -2 | -86*
CN1C(=O)c2cc(NC(=O)C3CCCC3)ccc2OC[C@@H]2O[C@@H](CC(=O)NCc3ccccc3F)CC[C@H]21 | · | 5 | -20
C[C@H](CO)N1C[C@H](C)[C@H](CN(C)C(=O)c2cccc(F)c2)Oc2cc(-c3cncnc3)ccc2S1(=O)=O | · | -2 | 19
C[C@@H]1CCCCO[C@H](CN(C)C(=O)CCCN(C)C)[C@@H](C)CN([C@@H](C)CO)C(=O)c2cc(NC(=O)Nc3ccc(F)cc3)ccc2O1 | -16 | 0 | -45
C[C@H](CO)N1C[C@H](C)[C@H](CN(C)C(=O)Nc2ccc3c(c2)OCCO3)OCc2cn(nn2)CCCC1=O | 23 | 0 | 3
CCN(C[C@H]1[C@H](c2ccc(-c3cccnc3)cc2)[C@@H](CO)N1C(C)=O)C(C)=O | -15 | -4 | 3
C[C@@H]1CCCCO[C@@H](CN(C)Cc2ccc(Cl)c(Cl)c2)[C@H](C)CN([C@H](C)CO)C(=O)c2cc(NC(=O)Cc3ccccc3)ccc2O1 | · | -6 | -58
C[C@H](CO)N1C[C@H](C)[C@H](CN(C)C(=O)Nc2cccc3ccccc23)OCCCC[C@H](C)Oc2ccc(NC(=O)Cc3ccccc3)cc2C1=O | 42 | 11 | -82*
C[C@@H]1CCCCO[C@H](CN(C)C(=O)Nc2ccc(C(F)(F)F)cc2)[C@@H](C)CN([C@@H](C)CO)C(=O)c2cc(NC(=O)Nc3ccccc3)ccc2O1 | · | -6 | -85*
C[C@H](CO)N1C[C@H](C)[C@H](CN(C)Cc2ccc(-c3ccccc3)cc2)Oc2ccc(NC(=O)CCCCCC(=O)Nc3ccccc3N)cc2CC1=O | 36 | -5 | -83*
C[C@H]1CCCCO[C@@H](CN(C)Cc2ccccc2)[C@@H](C)CN([C@@H](C)CO)C(=O)c2cc(NC(=O)Nc3ccc4c(c3)OCO4)ccc2O1 | 94 | -3 | -86*
CCCc1cn([C@H]2C[C@@H]3O[C@H](CO)CC[C@@H]3O[C@@H]2CCc2ccc(-c3ccc(OC)cc3)cc2)nn1 | · | 13 | -83*
SMILES | Tcruzi prolif | C diff HTS | Pf Dd2 inh
C[C@@H]1CN([C@H](C)CO)C(=O)c2cc(C#CCc3ccccc3)cnc2O[C@H]1CN(C)C(=O)C1CCCCC1 | 105 | 21 | -83*
COCC(=O)Nc1ccc2c(c1)OC[C@H](C)N(C(=O)CC1CC1)C[C@H](C)[C@@H](OC)CN(C)C2=O | · | 3 | 1
CC(=O)N1CC2(C1)[C@@H](c1ccccc1)[C@@H](CO)N2Cc1ccccc1F | · | 8 | -4
CCNC(=O)C[C@H]1CC[C@H]2[C@H](COc3ccc(NC(=O)Nc4ccccc4C)cc3C(=O)N2C)O1 | 27 | -10 | -15
CC(C)C#Cc1cnc2c(c1)C(=O)N([C@@H](C)CO)C[C@@H](C)[C@H](CN(C)S(=O)(=O)c1cn(C)cn1)O2 | -5 | 3 | 25
C[C@@H]1CCCCO[C@@H](CN(C)S(=O)(=O)c2cccs2)[C@@H](C)CN([C@@H](C)CO)C(=O)c2cc(NC(=O)Nc3ccccc3)ccc2O1 | 54 | 15 | ·
CCC(=O)N1CCC2(CC1)CN(Cc1cc(F)ccc1F)[C@H](CO)c1[nH]c3cc(OC)ccc3c12 | · | 7 | -87*
C[C@@H]1CN([C@@H](C)CO)S(=O)(=O)c2ccc(C#Cc3ccncc3)cc2O[C@H]1CN(C)S(=O)(=O)c1ccc(F)cc1 | 90 | 2 | -86*
COc1ccc(CN(C)C[C@H]2OCCCC[C@@H](C)Oc3ccc(NC(=O)c4ccncc4)cc3C(=O)N([C@@H](C)CO)C[C@H]2C)cc1 | 13 | 4 | 4
COc1ccc(CN(C)C[C@H]2OCCCC[C@H](C)Oc3ccc(NC(=O)Nc4ccc(F)cc4)cc3C(=O)N([C@H](C)CO)C[C@H]2C)cc1 | 69 | 18 | -81*
C[C@@H]1CN([C@H](C)CO)C(=O)c2cc(NC(=O)Cc3ccccc3)ccc2O[C@@H](C)CCCCO[C@H]1CN(C)C(=O)Nc1cccc2ccccc12 | 73 | -2 | -87*
O=C(Nc1cc(F)ccc1F)N1CCCCN2[C@H](C1)[C@H](c1ccc(-c3ccncc3)cc1)[C@@H]2CO | 85 | 5 | 0
COc1cccc(S(=O)(=O)N2CCCCN3[C@H](CO)[C@@H](c4ccc(-c5cncnc5)cc4)[C@H]3C2)c1 | 54 | 4 | -2
C[C@@H]1CCCCO[C@@H](CN(C)Cc2ccc(C(=O)O)cc2)[C@@H](C)CN([C@@H](C)CO)C(=O)c2cc(NS(=O)(=O)c3ccc(Cl)cc3)ccc2O1 | -8 | -1 | -43
C[C@@H]1CCCCO[C@@H](CN(C)CC2CCCCC2)[C@@H](C)CN([C@@H](C)CO)C(=O)c2cc(NC(=O)Nc3cccc4ccccc34)ccc2O1 | 121 | -5 | -82*
COc1ccc(S(=O)(=O)N(C)C[C@H]2OCCCC[C@@H](C)Oc3ccc(NC(=O)NC4CCCCC4)cc3C(=O)N([C@@H](C)CO)C[C@H]2C)cc1 | 93 | 3 | -61
COc1ccc2c3c([nH]c2c1)[C@@H](CO)N(C(=O)CN(C)C)CC31CN(CC2CCCC2)C1 | · | 8 | -86*
COCC#Cc1cnc2c(c1)C(=O)N([C@@H](C)CO)C[C@H](C)[C@@H](CN(C)C(=O)c1ccc(F)cc1)O2 | 34 | -3 | -1
Cc1ccc(-c2ccc3c(c2)O[C@@H](CN(C)C(=O)C2CC2)[C@@H](C)CN([C@H](C)CO)S3(=O)=O)cc1 | 108 | · | -10
C[C@H](NC(=O)[C@@H]1N[C@@H]2c3ccc(-c4cncnc4)c(=O)n3C[C@@H]2[C@H]1CO)c1ccccc1 | -10 | -3 | -3
CNC(=O)C[C@@H]1CC[C@@H]2[C@H](COc3ccc(NC(=O)c4ccc5c(c4)OCO5)cc3C(=O)N2C)O1 | 34 | 0 | 8

Source: PubChem BioAssay (Broad Institute)
